Inconclusive results are not listed. A call without a number means that no potency is given here. Unmarked numbers belong to inactive results. The source made the active and inactive calls. Calls come from the whole dose curve; as a rule, active = well fitted inhibition curve with a large enough effect; inconclusive = small, poorly fitted or top-dose-only effect; inactive = flat fitted curve, though single readings scatter.
Experiments:
[1] = qHTS profiling for inhibitors of Plasmodium falciparum proliferation (AID 504749); for all read-outs here: nearly all actives have a fitted effect of over 60% in size; details: P. falciparum in erythrocytes, SYBR Green DNA, 72 h; for activity, negative = inhibition: at 28.7 µM (top of the series)
Procedure, shortened: (§1)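 SYBR Green fluorescence (ex 485 nm, em 535 nm) reports parasite DNA after 72 h compound exposure of infected red cells at 0.3% parasitemia, 2.5% hematocrit; signal normalized to 0.29 uM artemisinin and vehicle wells.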

3D7 = assay: as above; details: P. falciparum in erythrocytes, SYBR Green DNA, 72 h; series mostly up to 28.7 µM
Procedure, shortened: as §1

AA1029 = assay: as above; details: P. falciparum in erythrocytes, SYBR Green DNA, 72 h; series mostly up to 28.7 µM
Procedure, shortened: as §1

AS120 = assay: as above; details: P. falciparum in erythrocytes, SYBR Green DNA, 72 h; series mostly up to 28.7 µM
Procedure, shortened: as §1

ATS189 = assay: as above; details: P. falciparum in erythrocytes, SYBR Green DNA, 72 h; series mostly up to 28.7 µM
Procedure, shortened: as §1

ATS95 = assay: as above; details: P. falciparum in erythrocytes, SYBR Green DNA, 72 h; series mostly up to 28.7 µM
Procedure, shortened: as §1

C2A = assay: as above; details: P. falciparum in erythrocytes, SYBR Green DNA, 72 h; series mostly up to 28.7 µM
Procedure, shortened: as §1

CP185 = assay: as above; details: P. falciparum in erythrocytes, SYBR Green DNA, 72 h; series mostly up to 28.7 µM
Procedure, shortened: as §1

7G8 = assay: as above; details: P. falciparum in erythrocytes, SYBR Green DNA, 72 h; series mostly up to 28.7 µM
Procedure, shortened: as §1
Potency is the fitted concentration of half-maximal effect.

Row | Structure (SMILES) | activity, negative = inhibition ([1]; parasite line A) [%] | activity, negative = inhibition ([1]; parasite line B) [%] | Potency (3D7) | Potency (AA1029) | Potency (AS120) | Potency (ATS189) | Potency (ATS95) | Potency (C2A) | Potency (CP185) | Potency (7G8) | Potency ([1]; parasite line B)
1 | O=S(=O)(O)c1cc(I)c(O)c2ncccc12 | 12 | -2.06 | inactive | inactive | inactive | inactive | inactive | inactive | inactive | – | –
2 | CN(C)CCCN1c2ccccc2Sc2ccc(Cl)cc21 | – | – | – | – | – | – | 11.2 µM (active) | – | – | 10 µM (active) | –
3 | CC1=C(CC(=O)O)c2cc(F)ccc2/C1=C\c1ccc(S(C)=O)cc1 (centres undefined) | -3.64 | -4.38 | inactive | inactive | inactive | inactive | inactive | inactive | inactive | – | –
4 | CCCc1c(OCCCCc2nn[nH]n2)ccc(C(C)=O)c1O | – | -24.5 | inactive | inactive | inactive | – | inactive | inactive | inactive | 12.6 µM (active) | –
5 | Oc1ccc(C(O)CNCCCCCCNCC(O)c2ccc(O)c(O)c2)cc1O (centres undefined) | – | – | – | – | – | – | – | – | – | 3.55 µM (active) | –
6 | CN1CCN(C2Cc3ccccc3Sc3ccc(Cl)cc32)CC1 (centres undefined) | -18.4 | -6.83 | inactive | – | – | inactive | inactive | inactive | inactive | 8.91 µM (active) | –
7 | Cc1ccc(C(C)C)cc2c(C)ccc1-2 | -17.3 | -20.9 | inactive | inactive | inactive | inactive | inactive | inactive | inactive | – | –
8 | Cc1cc(N)c2ccccc2[n+]1CCCCCCCCCC[n+]1c(C)cc(N)c2ccccc21 | – | – | 0.708 µM (active) | 0.316 µM (active) | 7.94 µM (active) | 0.316 µM (active) | – | 0.282 µM (active) | 0.316 µM (active) | 0.0355 µM (active) | 14.1 µM (active)
9 | CC(C)(C)C(=O)C(Oc1ccc(Cl)cc1)n1ccnc1 (centres undefined) | – | – | 10 µM (active) | – | 10 µM (active) | 8.91 µM (active) | – | – | inactive | 7.94 µM (active) | –
10 | CC(C(O)c1ccc(O)cc1)N1CCC(Cc2ccccc2)CC1 (centres undefined) | – | – | – | – | 8.91 µM (active) | 11.2 µM (active) | – | 10 µM (active) | 8.91 µM (active) | 8.91 µM (active) | –
11 | CN(C)CCN(Cc1ccccc1)c1ccccn1 | -2.14 | 9.22 | inactive | – | – | – | – | inactive | inactive | inactive | –
12 | Cc1c(Cl)cccc1Nc1ccccc1C(=O)O | -2.73 | 8.76 | inactive | inactive | inactive | inactive | inactive | inactive | inactive | – | –
13 | O=C1NS(=O)(=O)c2ccccc21 | 2.53 | – | inactive | inactive | inactive | inactive | – | inactive | inactive | inactive | –
14 | CC(CN1c2ccccc2Sc2ccccc21)N(C)C (centres undefined) | 8.14 | -0.843 | inactive | – | – | inactive | – | inactive | inactive | 8.91 µM (active) | –
15 | CSc1ccc2c(c1)C(N1CCN(C)CC1)Cc1ccccc1S2 (centres undefined) | – | – | – | – | – | – | – | – | – | 10 µM (active) | –
16 | Cc1cc(C(C#N)c2ccc(Cl)cc2)c(Cl)cc1NC(=O)c1cc(I)cc(I)c1O (centres undefined) | 8.49 | 7.42 | inactive | inactive | inactive | inactive | inactive | inactive | inactive | – | –
17 | CCOC(CN1CCN(CC(C)C(=O)c2ccccc2)CC1)c1ccccc1 (centres undefined) | 2.77 | 3.94 | inactive | – | inactive | – | inactive | inactive | inactive | 11.2 µM (active) | –
18 | CCCCOC(=O)c1ccc(O)cc1 | 8.74 | 8.94 | inactive | inactive | inactive | inactive | inactive | inactive | inactive | – | –
19 | CN1CCCCC1CCN1c2ccccc2Sc2ccc(S(C)=O)cc21 (centres undefined) | -4.2 | 5.63 | inactive | – | – | – | – | – | inactive | 10 µM (active) | –
20 | CC(C)(C)NCC(O)COc1ccc(NC(=O)NC2CCCCC2)cc1 (centres undefined) | – | 2.44 | inactive | inactive | inactive | inactive | inactive | inactive | inactive | – | –
21 | CCOc1nc2cccc(C(=O)O)c2n1Cc1ccc(-c2ccccc2-c2nn[nH]n2)cc1 | -6.01 | -13.6 | inactive | – | – | inactive | – | – | inactive | 8.91 µM (active) | –
22 | COC(=O)C1=C(C)NC(C)=C(C(=O)OC)C1c1ccccc1[N+](=O)[O-] | -7.51 | -24 | inactive | inactive | inactive | inactive | inactive | inactive | inactive | – | –

From PubChem BioAssay (NCATS)
